Bioassay records from PubChem.
In the library only some 1.7% were active in any assay of this set; here they are far more common.
PAD4 inh: PAD4 (human) enzyme inhibition; 330,000 compounds, 0.41% hits; AID 485272; Q9UM07; recombinant PAD4, RCA probe fluorescence polarization; inhibition, % at 6.36 µM;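 active = percent inhibition above a cutoff equal to the mean of all tested compounds plus 3 SD, cut at about 15% in these data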;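 note: 0% = PAD4 with RCA probe and DMSO and 100% = probe without PAD4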
Fam108B inh: blocks mouse Fam108B hydrolase in RBBP9 counter-screen | inhibition, % at 9.51 µM | AID 1947 | 300,000 compounds, 0.33% hits | recombinant Fam108B, FP-Rh probe fluorescence polarization;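 active = inhibition above the screen mean inhibition plus 3 SD, computed separately per campaign, cut at about 18% in these data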;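 note: inhibitors lower polarization as less probe binds the enzyme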
PME-1 primary: blocks human protein phosphatase methylesterase 1; recombinant PME-1, FP-Rh probe fluorescence polarization; 320,000 compounds, 0.53% hits; AID 2130; inhibition, % at 5.9 µM;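 active = inhibition above the campaign mean of all compounds plus 3 SD, cut at about 26% in these data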;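 note: competitive labeling of PME-1 active site by serine hydrolase directed probe; 0% = PME-1 with DMSO and 100% = wells lacking PME-1 enzyme; inhibitors block probe labeling so polarization falls and inhibition rises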
GSTO1 inh: counter-screen for RBBP9 inhibitors: inhibitors of human GSTO1; recombinant GSTO1, activity-based probe fluorescence polarization; inhibition, % at 5.96 µM; 300,000 compounds, 1.1% hits; AID 1974;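 active = inhibition above the campaign mean inhibition plus 3 SD, cut at about 35% in these data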;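 note: 0% = GSTO1-1 with DMSO and 100% = wells lacking GSTO1-1 enzyme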
Target sequence (P78417 whole entry, looked up): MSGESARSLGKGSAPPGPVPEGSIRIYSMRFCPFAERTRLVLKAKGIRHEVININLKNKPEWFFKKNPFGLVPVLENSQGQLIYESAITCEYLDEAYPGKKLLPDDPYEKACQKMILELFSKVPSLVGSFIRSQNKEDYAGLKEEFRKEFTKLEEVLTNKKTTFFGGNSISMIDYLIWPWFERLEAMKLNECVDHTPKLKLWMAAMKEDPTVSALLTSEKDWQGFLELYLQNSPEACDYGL
LYPLA2 counter: blocks human lysophospholipase 2, a PME1 counter-screen | AID 2177 | O95372 | 320,000 compounds, 0.38% hits | inhibition, % at 5.9 µM | recombinant LYPLA2, FP-Rh probe fluorescence polarization;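 active = inhibition above the screen-wide mean plus 3 SD, limit set per campaign, cut at about 26% in these data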;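 note: 0% = LYPLA2 with DMSO and 100% = wells lacking LYPLA2 enzyme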
Target sequence (O95372 whole entry, looked up): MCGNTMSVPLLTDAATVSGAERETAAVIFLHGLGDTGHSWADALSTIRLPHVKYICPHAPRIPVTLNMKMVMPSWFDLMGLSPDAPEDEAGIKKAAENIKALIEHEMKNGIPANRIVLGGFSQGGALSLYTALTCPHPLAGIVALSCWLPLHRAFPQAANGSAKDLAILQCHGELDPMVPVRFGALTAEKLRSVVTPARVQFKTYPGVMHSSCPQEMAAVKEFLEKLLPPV
LYPLA1 inh: LYPLA1 (human) inhibition in PME1 counter-screen; recombinant LYPLA1, FP-Rh probe fluorescence polarization; inhibition, % at 5.9 µM; 320,000 compounds, 0.16% hits;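 active = inhibition above the mean of all tested compounds plus 3 SD, set per campaign, cut at about 14% in these data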;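 note: inhibitors block serine hydrolase probe labeling of LYPLA1 so polarization falls; 0% = enzyme with DMSO and 100% = wells lacking LYPLA1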
* hit, by the source's call; . = no result given.

SMILES	PAD4 inh	Fam108B inh	PME-1 primary	GSTO1 inh	LYPLA2 counter	LYPLA1 inh
C/C(=N/NC(=O)c1ccncc1)c1ccccc1	-0.5	3.1	7.3	3.9	3.2	0.1
O=C(NCc1ccccc1)NC12CC3CC(CC(C3)C1)C2	5.0	-3.3	-5.6	35.2*	5.2	1.4
O=S(=O)(c1cnc(Cl)c(Br)c1)N1CCc2ccccc21	1.5	-2.6	5.3	45.2*	5.3	0.6
Oc1ccc(/C=N/Nc2ccc(C(F)(F)F)cn2)c(O)c1	2.3	7.8	36.9*	1.0	-0.9	-5.6
COc1ccc(CN2C(=O)Cc3c2nc(N)c2c(N)nc(N4CCCCC4)c(C#N)c32)cc1	-30.0	1.8	-2.2	47.6*	-10.1	-7.4
COc1cccc2cc(-c3ccccc3)oc12	3.1	3.2	-4.9	-4.9	-1.3	-0.8
Cc1ccccc1C(=O)OCc1cnc(Cl)s1	0.6	2.1	-8.6	-6.8	-0.7	-2.9
Fc1cccc2sc(Nc3nc4cc5c(cc4s3)OCO5)nc12	-2.0	17.1	71.9*	1.2	2.8	-6.8
O=c1c2ccccc2nc(N/N=C/c2c(O)ccc3ccccc23)n1O	-1.8	17.9	34.2*	4.9	-4.8	-0.9
O=C(CN1CCC(c2nc3ccccc3s2)CC1)NCc1cccs1	-8.5	0.0	39.9*	-1.1	-2.6	-0.8
Cc1c(C(=O)O)oc2ccc(S(=O)(=O)NCCC3=CCCCC3)cc12	-1.6	-1.4	5.0	36.6*	-1.9	-1.9
Cc1cc(C(=O)Nc2ccc(F)cc2)c2ccccc2n1	0.2	1.3	-1.9	0.8	2.9	-2.1
NC(=O)c1ccc(N2CCN(c3ccc(O)cc3)CC2)c([N+](=O)[O-])c1	-1.0	4.6	-0.7	10.2	31.5*	9.3
COC(=O)CCCC1=CC2=CC(=O)C(C)(OC(=O)c3cccs3)C(=O)C2=CN1C1CCCC1 (centres undefined)	3.4	3.5	8.2	36.8*	8.0	2.7
CCOC(=O)c1sc(N/N=C/c2cc(Br)c(O)c(OC)c2)nc1C	0.2	16.8	28.4*	9.3	8.7	6.4
Cc1ccc(C(=O)Oc2ccccc2N2C(=O)C3CCCCC3C2=O)cc1 (centres undefined)	-1.9	-0.8	6.6	-1.3	6.2	-1.9
COc1cc2c(C#N)c(N3CCc4ccccc4C3)nc(N)c2c(N)n1	-16.2	14.7	38.7*	7.5	-5.7	-2.4
Brc1cc2c(cc1Br)OCCOCCOCCO2	6.4	0.1	0.8	37.1*	3.8	2.3
Cc1nn(C)cc1S(=O)(=O)N1CCN(Cc2cccc(Cl)c2)CC1	1.7	0.3	-2.3	-6.3	1.9	-2.6
COc1cccc2c1C(=O)c1ccc3ccccc3c1C2=O	-2.8	5.6	5.2	10.5	6.9	4.8
O=[N+]([O-])c1cc2c(c(CSc3nnnn3-c3ccc(O)cc3)c1)OCOC2	2.0	2.6	4.7	-2.3	8.7	4.3
O=c1[nH]c2ccc(Br)cc2c(-c2ccccc2)c1N1CCOCC1	5.7	2.7	3.2	4.2	4.8	2.1
O=C1/C(=C/c2ccncc2)SC(=S)N1Nc1ccccc1	-6.6	3.3	-0.3	36.1*	0.1	-0.4
CC(C)C(=O)Nc1nc2cc3c(cc2s1)OCO3	3.9	-2.6	-4.4	3.8	3.1	-2.0
C=CCNC1=C(Cl)C(=O)c2ccccc2C1=O	-0.6	-1.1	-3.1	67.8*	3.4	1.7
SMILES	PAD4 inh	Fam108B inh	PME-1 primary	GSTO1 inh	LYPLA2 counter	LYPLA1 inh
Oc1ccc(N=C/C=C/c2ccc(Br)cc2)cc1-c1nc2ccccc2s1	-5.3	12.0	1.8	36.3*	3.7	1.4
CCN(CC)CCNC(=O)c1cn(CC)c2ccc(S(=O)(=O)N(C)C3CCCCC3)cc2c1=O	-2.7	-3.0	22.2	-2.2	2.6	-2.1
Oc1c(Cl)cc(Cl)cc1Sc1cc(Cl)cc(Cl)c1O	-3.4	44.1*	41.6*	56.6*	3.8	-9.9
O=C1Nc2ccccc2/C1=N\N=C\C1=C(N2CCOCC2)C(=C\c2ccccc2)/CC1	0.2	9.7	30.6*	7.3	3.1	-2.5
O=C(O)Cc1ccc(O)c(O)c1	-4.4	0.7	0.0	7.1	-0.5	-0.1
COc1cc(C2C(C#N)=C(N)Oc3n[nH]c(-c4cccs4)c32)cc(OC)c1O (centres undefined)	9.9	1.3	1.1	35.5*	1.5	0.0
O=C(O)C1Nc2c(C(F)(F)F)ccc(Cl)c2C2C=CCC12 (centres undefined)	-4.4	-3.1	0.7	9.6	6.0	1.9
Cc1nn(C)c(C)c1N1C(=O)c2cccc3c(N)ccc(c23)C1=O	31.2*	9.9	17.9	11.8	12.9	11.3
COc1cc(/C=C/c2ccc3cccc(O)c3n2)c(Br)cc1O	-3.5	-2.2	27.9*	9.7	5.2	2.4
O=[N+]([O-])c1ccc(O)c(C=Nc2ccc3c(c2)OCCO3)c1	-5.8	-0.7	-0.3	0.0	0.6	0.9
COc1cccc(-c2nc(NC3CCCC3)c3ccccc3n2)c1O	2.3	15.0	27.4*	4.5	0.0	-5.0
CN(C)C(=O)c1cc(C(=O)c2ccc(C(F)(F)F)cc2F)c[nH]1	-2.1	0.4	-3.1	-2.0	-4.1	-1.4
CC(=O)C[C@H](O)CC(=O)[C@H]1OC(=O)[C@@H](C)CCCCc2ccccc21	-2.2	.	.	.	.	.
COc1ccc(-n2nc(C(=O)NCC(=O)N3CCN(c4ccccc4)CC3)c3ccccc3c2=O)c(OC)c1	2.3	1.4	4.4	2.6	21.7	-1.7
O=C(CSc1nnc(CNC(=O)c2cccs2)o1)Nc1ccc(Cl)cc1	3.6	-0.1	-0.8	2.6	3.8	3.1
Cc1ccsc1C=C1C(=O)c2ccccc2C1=O	-6.1	6.3	2.3	37.5*	2.0	4.1
COc1ccc(CCn2c(NN=C(C)C)nc3c2c(=O)[nH]c(=O)n3C)cc1	-2.7	4.2	8.8	45.6*	7.7	3.6
CN(/N=C\c1ccc(O)c(O)c1)c1nc(-c2ccccc2)cc(-c2ccccc2)n1	3.4	21.4*	21.9	-7.8	-7.2	-14.5
CC(C)c1nnc(NC(=O)c2nc(S(=O)(=O)Cc3ccc(F)cc3)ncc2Cl)s1	-3.9	-4.9	-12.3	0.7	-0.8	-1.9
O=C(Cn1cc(Cl)ccc1=O)c1ccc(Cl)cc1	1.0	3.6	4.2	-2.2	-2.2	-0.6
CCN(CC)c1ccc(-c2nn3c(-c4ccccc4OC)nnc3s2)cc1	-3.0	4.5	28.4*	2.0	10.7	6.5
C[C@H](CO)N1C[C@H](C)[C@@H](CN(C)C(=O)Nc2ccc(C(F)(F)F)cc2)Oc2c(NC(=O)CCC(F)(F)F)cccc2C1=O	-1.1	.	.	.	.	.
CCN(Cc1ccccc1)C(=O)CC(=O)N(CC)Cc1ccccc1	-1.2	9.4	8.0	0.0	14.7	7.6
Cc1cc(O)c(Sc2ncn[nH]2)cc1NS(=O)(=O)c1ccc(Cl)cc1	-0.5	.	-1.9	.	-5.2	-6.5
